Screens from PubChem BioAssay.
This is a sample that favours compounds with a hit; in the whole collection about 0.37% have one here.
CBFb-RUNX1 inh: qHTS Assay for Compounds Blocking the Interaction Between CBF-beta and RUNX1 for the Treatment of Acute Myeloid Leukemia; AlphaScreen CBFb-His/RUNX1-biotin binding, biochemical; Potency, µM (titrated, usually from 59.8 µM), without a hit: at the top dose activity, negative = inhibition, hits mostly inhibitors; AID 1477, 2009; Runt-related transcription factor 1 (Homo sapiens) + Core-binding factor subunit beta …; 230,000 tested, under 10 active; note: % of control where 0% means no effect
Target sequence (Q01196 whole entry, looked up): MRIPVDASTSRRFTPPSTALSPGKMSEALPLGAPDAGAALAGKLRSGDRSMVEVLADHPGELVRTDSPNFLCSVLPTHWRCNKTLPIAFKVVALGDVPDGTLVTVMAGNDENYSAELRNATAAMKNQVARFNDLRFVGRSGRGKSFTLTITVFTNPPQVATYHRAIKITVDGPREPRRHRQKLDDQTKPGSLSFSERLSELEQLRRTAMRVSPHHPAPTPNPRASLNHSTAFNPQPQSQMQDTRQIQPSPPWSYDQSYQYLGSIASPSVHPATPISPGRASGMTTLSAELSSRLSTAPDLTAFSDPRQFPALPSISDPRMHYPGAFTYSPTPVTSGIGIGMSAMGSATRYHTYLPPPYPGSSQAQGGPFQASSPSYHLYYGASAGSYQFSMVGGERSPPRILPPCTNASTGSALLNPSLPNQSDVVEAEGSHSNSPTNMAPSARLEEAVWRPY
Target sequence (Q13951 whole entry, looked up): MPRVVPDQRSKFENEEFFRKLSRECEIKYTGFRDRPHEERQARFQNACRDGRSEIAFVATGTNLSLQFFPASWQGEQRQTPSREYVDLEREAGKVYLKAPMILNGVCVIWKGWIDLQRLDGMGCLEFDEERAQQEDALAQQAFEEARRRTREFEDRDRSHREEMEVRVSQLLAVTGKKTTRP
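Bead-based AlphaScreen assay; binding partners His-tagged CBF-beta and biotinylated RUNX1 at 30 nM each. Compound exposure 15 min after a 20-min protein preincubation; bead step 90 min; all steps at room temperature.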
PTAP TSG101 blk: qHTS Assay for Iinhibitors of HIV-1 Budding by Blocking the Interaction of PTAP/TSG101 | Fluorescence polarization, FITC-PTAP peptide / Tsg101 binding | Potency, µM (doses to about 115 µM), without a hit: at the highest dose activity change, negative = inhibition, most hits filed as inhibitors | 340,000 tested, under 10 active; active = well fitted inhibition curve with a large enough effect in the main read-out, with a control signal flat, not every such curve was filed as active; inconclusive = small, poorly fitted or top-dose-only effect, or effect the other way, or a change in a side signal; inactive = no such curve, though single readings can be large or run the other way; note: potency is the fitted concentration of half-maximal effect; % of control where 0% means no effect
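Fluorescence anisotropy tracks displacement of a FITC-tagged PTAP peptide (50 nM) from the Tsg101 binding domain (10 uM), following a 20 min room-temperature incubation at pH 7.5.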
IMPase Li inh: qHTS Assay for Identifying the Cell-Membrane Permeable IMPase Inhibitors: Potentiation with Lithium | CHO-M1 cells, IP1 TR-FRET (IP-One), carbachol + lithium | Potency, µM (highest dose often 59.4 µM), inactives show at the highest dose activity, negative = IMPase inhibition, actives largely listed as inhibitors | 210,000 compounds, 0.35% hits;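 note: IP1 builds up when IMPase is blocked and the TR-FRET signal falls; potency is the fitted concentration of half-maximal effect; plate controls were basal vehicle for no effect and high inhibitor control for full effect; nearly all actives have a fitted effect of over 50% in size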
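IP1 accumulation measured by competitive TR-FRET in lysed CHO-M1 cells after 30 min compound exposure at 37C, with a small lithium addition to potentiate weak responses. Hill-equation AC50 from ratio and donor-channel data.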
A-T KAP1 phos: qHTS Assay for Identifying a Potential Treatment of Ataxia-Telangiectasia; F2112 A-T fibroblasts, KAP-1 phosphorylation AlphaLISA; neocarzinostatin DNA damage 30 min before lysis; Potency, µM (titrated, usually from 57.5 µM), for the others: at the highest dose activation, actives largely listed as activators; 320,000 compounds, 0.19% hits; note: potency is the fitted concentration of half-maximal effect; % of control where 0% means no effect; nearly all actives have a fitted effect of over 45% in size
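ATM-like activity read as KAP-1 phosphorylation via AlphaLISA donor/acceptor antibody pairs after lysis and 6 hr at 25C. Cells were ATM-null patient fibroblasts (F2112, hTERT), dosed 60 min, then exposed to the DSB inducer NCS for 30 min.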
Starred values were filed as active, the others as inactive; ? = inconclusive; nt = not tested or not shown; ! = a repeat was not active; [ ] = another dose, or the depositor's remark. Unless noted, calls come from the whole dose curve; as a rule, active = well fitted curve in the direction sought with a large enough effect; inconclusive = small, poorly fitted or top-dose-only effect, or another doubt; inactive = no such curve, though single readings can be large; an effect the other way counts as inactive or inconclusive.

SMILES | CBFb-RUNX1 inh | PTAP TSG101 blk | IMPase Li inh | A-T KAP1 phos
CC1(C)C(C=C(Cl)Cl)C1C(=O)OCc1cccc(Oc2ccccc2)c1 (stereo unspecified) | 5.3% | 4.2% | 1.8% | 39.8µM*
CN1CC[C@]23c4c5ccc(O)c4OC2C(O)C=CC3[C@H]1C5 (stereo partly specified) | nt | 1.2% | nt | 0.8%
CCOc1ccc(-c2c(C)n(-c3ccc(OCC)cc3)c3[n+]2CCCCC3)cc1 | 1.8% | 1.1% | nt | 17.8µM*
O=C(Cn1cc(C(=O)c2ccccc2F)c2ccccc21)NCc1ccco1 | -1.1% | -8.6% | 8.91µM* | 10.1%
FC(F)(F)c1ccccc1CCN1CCNCC1 | nt | -2.6% | nt | 1.5%
OCC(O)[C@H]1O[C@@H]2O[C@H](C(Cl)(Cl)Cl)O[C@@H]2[C@H]1O (stereo partly specified) | 2.8% | nt | -2.7% | nt
O=C(Oc1ccc2cc(Br)ccc2c1)N1CCCCCC1 | ? | nt | 7.2% | 35.5µM*
CN(C)C1C(=O)C(C(N)=O)=C(O)[C@@]2(O)C(=O)C3=C(O)c4c(O)cccc4[C@@](C)(O)C3[C@H](O)C12 (stereo partly specified) | -89.2%[21.7 µM] | nt | 3.16µM* | nt
CCOc1ccc(-n2nc3c(=S)[nH]nc(C)c3c2C)cc1 | 6.6% | -0.8% | 5.01µM* | 0.7%
CCOC(=O)C1CCN(Cc2ccc(Cl)nc2)CC1 | nt | -8.3% | nt | 0.0%
CN(C)[C@@H]1C(=O)C(C(N)=O)=C(O)[C@]2(O)C(=O)C3=C(O)c4c(O)cccc4[C@@](C)(O)[C@H]3[C@H](O)[C@@H]12 | nt | nt | -12.4% | nt
COC(=O)C1=C(c2ccc(Cl)c(C(F)(F)F)c2)C[C@@H]2CC[C@H]1N2C(=O)NCCOc1ccc(OC)cc1 | nt | -9.4% | nt | 20µM*
CN1CCCC(C(=O)c2ccc(-c3ccccc3)cc2)C1 (stereo unspecified) | nt | -4.5% | nt | 0.4%
COP(=O)(OC)c1nc(-c2cccc3ccccc23)oc1N1CCOCC1 | -1.4% | -1.8% | ? | 27.7%
BrCC1C[n+]2c(SCc3ccccc3)nc3sc4c(c3c2O1)CCCC4 (stereo unspecified) | 0.1% | -12.4% | nt | 39.8µM*
O=C(Nc1ccccc1OC(=O)N1CCCCC1)N1CCCCC1 | -6.6% | -11.1% | -6.6%[38.3 µM] | 0.9%
CCc1nccc2c1[nH]c1ccccc12 | nt | 0.4% | nt | 12.8%
Cc1ccc(-c2nc3ccc(C)cn3c2CC(=O)N(C)C)cc1 | 14.8% | -0.9% | 3.4% | nt
Oc1ccc(CCN2CCCCC2)cc1 | nt | -0.7% | nt | nt
Nc1c(C(=O)NCCN2CCOCC2)c2nc3ccccc3nc2n1Cc1ccccc1 | ? | -7.2% | nt | 20µM*
COC(=O)c1ccccc1N=Cc1c(O)[nH]c(=S)[nH]c1=O | 1.0% | -5.3% | 11.2µM* | 3.1%
CC[C@@]1(O)C(=O)OCc2c1cc1n(c2=O)Cc2cc3cc(O)ccc3nc2-1 | -18.3% | nt | 10µM* | nt
CCOC(=O)C1CCCN(Cc2ccc(-c3ccccc3)cc2)C1 (stereo unspecified) | nt | -2.9% | nt | 25.1µM*
C=CC(=O)OCCN(C)C | 12.2%[21.7 µM] | nt | 7.5% | nt
CCCN(CCC)C(=O)Cc1c(-c2ccc(Cl)cc2)nc2c(Cl)cc(Cl)cn12 | 3.9% | -0.7% | 10µM* | 1.9%
SMILES | CBFb-RUNX1 inh | PTAP TSG101 blk | IMPase Li inh | A-T KAP1 phos
CN1CCCC(C(O)(c2ccccc2)c2ccccc2)C1 (stereo unspecified) | 6.2% | -0.9% | nt | 3.16µM*
CCOc1c(P(=S)(N(C)C)N(C)C)c(C)nn1-c1ccccc1 | 18.3% | -3.5% | 3.4% | -2.0%
Nc1c2c(nc3sc4c(c13)CCCCC4)CCCC2 | 2.1% | -0.2% | 16.4% | 1.0%
Nc1c(Br)cc([N+](=O)[O-])cc1[N+](=O)[O-] | 25.3%[21.7 µM] | 1.1% | 12.0% | -1.4%
O=C(c1ccccc1)c1ccccc1N=Cc1c(O)[nH]c(=O)[nH]c1=O | 8.0% | -1.3% | 2.2% | -0.3%
CCn1cc(C(=O)O)c(=O)c2cc3c(cc21)OCO3 | ? | nt | 7.94µM*! | -12.5%
Cc1ccc[n+](CC(=O)c2ccccc2)c1 | nt | nt | nt | 1.12µM*
COc1cccc(NC(=O)CN2CC(c3ccccc3)CC2=O)c1 (stereo unspecified) | -5.6% | -3.6% | -0.7%[38.3 µM] | -1.8%
O=c1ccc2cc(O[C@H]3OC(CO)C(O)C(O)C3O)c(O)cc2o1 (stereo partly specified) | 6.3% | nt | 12.6µM* | nt
